Source: PubChem BioAssay (NCATS)
Results filed as inconclusive are left out. Some of the results follow. Activity calls are given as the source filed them. Calls come from the whole dose curve; as a rule, active = well fitted curve in the direction sought with a large enough effect; inconclusive = small, poorly fitted or top-dose-only effect, or another doubt; inactive = no such curve, though single readings can be large; an effect the other way counts as inactive or inconclusive.

Tests used:
3D7 = assay: qHTS profiling for inhibitors of Plasmodium falciparum proliferation (AID 504749); note: nearly all actives have a fitted effect of over 60% in size; conditions: P. falciparum in erythrocytes, SYBR Green DNA, 72 h; series mostly up to 28.7 µM
Summary of the method: (§1)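 P. falciparum-infected erythrocytes (0.3% parasitemia, 2.5% hematocrit final) were exposed to compounds for 72 h at 37 C in 5% CO2, then lysed with SYBR Green buffer overnight at room temperature; parasite DNA fluorescence was normalized to artemisinin and DMSO controls.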

CP217 = assay: as above; conditions: P. falciparum in erythrocytes, SYBR Green DNA, 72 h; series mostly up to 28.7 µM
Summary of the method: as §1

CP250 = assay: as above; conditions: P. falciparum in erythrocytes, SYBR Green DNA, 72 h; series mostly up to 28.7 µM
Summary of the method: as §1

CP260 = assay: as above; conditions: P. falciparum in erythrocytes, SYBR Green DNA, 72 h; series mostly up to 28.7 µM
Summary of the method: as §1

CP286 = assay: as above; conditions: P. falciparum in erythrocytes, SYBR Green DNA, 72 h; series mostly up to 28.7 µM
Summary of the method: as §1

DIV14 = assay: as above; conditions: P. falciparum in erythrocytes, SYBR Green DNA, 72 h; series mostly up to 28.7 µM
Summary of the method: as §1

ECU = assay: as above; conditions: P. falciparum in erythrocytes, SYBR Green DNA, 72 h; series mostly up to 28.7 µM
Summary of the method: as §1

N140 = assay: as above; conditions: P. falciparum in erythrocytes, SYBR Green DNA, 72 h; series mostly up to 28.7 µM
Summary of the method: as §1

P93_24 = assay: as above; conditions: P. falciparum in erythrocytes, SYBR Green DNA, 72 h; series mostly up to 28.7 µM
Summary of the method: as §1

PAD = assay: as above; conditions: P. falciparum in erythrocytes, SYBR Green DNA, 72 h; series mostly up to 28.7 µM
Summary of the method: as §1

PC15 = assay: as above; conditions: P. falciparum in erythrocytes, SYBR Green DNA, 72 h; series mostly up to 28.7 µM
Summary of the method: as §1

SC27B = assay: as above; conditions: P. falciparum in erythrocytes, SYBR Green DNA, 72 h; series mostly up to 28.7 µM
Summary of the method: as §1

TAB165 = assay: as above; conditions: P. falciparum in erythrocytes, SYBR Green DNA, 72 h; series mostly up to 28.7 µM
Summary of the method: as §1

[1] = target: DNA polymerase eta (Homo sapiens) (UniProt Q9Y253); assay: qHTS for Inhibitors of Polymerase Eta: Confirmatory Assay for Cherry-picked Compounds (AID 720502); conditions: Pol eta primer extension, TAMRA/BHQ fluorescence, 10 min; note: potency is the fitted concentration of half-maximal effect
Chain of DNA polymerase eta (Homo sapiens) (Q9Y253 whole entry, looked up): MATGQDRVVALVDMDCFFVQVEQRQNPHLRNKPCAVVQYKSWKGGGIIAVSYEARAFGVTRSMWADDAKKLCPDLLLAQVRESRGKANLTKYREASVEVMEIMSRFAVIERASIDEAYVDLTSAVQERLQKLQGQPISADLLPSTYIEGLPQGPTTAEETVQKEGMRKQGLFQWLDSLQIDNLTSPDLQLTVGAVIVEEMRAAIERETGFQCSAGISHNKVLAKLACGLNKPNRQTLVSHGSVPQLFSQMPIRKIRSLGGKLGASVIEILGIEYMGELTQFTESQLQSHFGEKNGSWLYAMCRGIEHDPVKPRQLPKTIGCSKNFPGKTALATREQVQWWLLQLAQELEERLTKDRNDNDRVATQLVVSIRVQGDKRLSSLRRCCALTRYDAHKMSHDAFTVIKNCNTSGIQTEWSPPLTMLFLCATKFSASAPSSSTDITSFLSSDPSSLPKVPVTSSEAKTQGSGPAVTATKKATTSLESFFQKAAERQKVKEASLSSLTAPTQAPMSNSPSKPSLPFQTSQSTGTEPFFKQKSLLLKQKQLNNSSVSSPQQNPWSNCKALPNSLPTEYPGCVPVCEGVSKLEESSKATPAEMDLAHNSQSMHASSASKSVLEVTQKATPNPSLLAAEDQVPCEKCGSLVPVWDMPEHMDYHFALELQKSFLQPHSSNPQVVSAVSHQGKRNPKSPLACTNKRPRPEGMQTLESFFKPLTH
Summary of the method: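 Enzyme at 10 nM is mixed with pin-transferred compound and left 15 min at room temperature. Substrate (50 nM final) is then added, and plates are read at 0 min and after 10 min.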

[2] = target: Tyrosyl-DNA phosphodiesterase 1 (Homo sapiens) (UniProt Q9NUW8); assay: Confirmation Assay for Inhibitors of Tyrosyl-DNA Phosphodiesterase (TDP1) (AID 489007); conditions: recombinant human TDP1 enzymatic activity, dose-response; note: potency is the fitted concentration of half-maximal effect; nearly all actives have a fitted effect of over 40% in size
Chain of Tyrosyl-DNA phosphodiesterase 1 (Homo sapiens) (Q9NUW8 whole entry, looked up): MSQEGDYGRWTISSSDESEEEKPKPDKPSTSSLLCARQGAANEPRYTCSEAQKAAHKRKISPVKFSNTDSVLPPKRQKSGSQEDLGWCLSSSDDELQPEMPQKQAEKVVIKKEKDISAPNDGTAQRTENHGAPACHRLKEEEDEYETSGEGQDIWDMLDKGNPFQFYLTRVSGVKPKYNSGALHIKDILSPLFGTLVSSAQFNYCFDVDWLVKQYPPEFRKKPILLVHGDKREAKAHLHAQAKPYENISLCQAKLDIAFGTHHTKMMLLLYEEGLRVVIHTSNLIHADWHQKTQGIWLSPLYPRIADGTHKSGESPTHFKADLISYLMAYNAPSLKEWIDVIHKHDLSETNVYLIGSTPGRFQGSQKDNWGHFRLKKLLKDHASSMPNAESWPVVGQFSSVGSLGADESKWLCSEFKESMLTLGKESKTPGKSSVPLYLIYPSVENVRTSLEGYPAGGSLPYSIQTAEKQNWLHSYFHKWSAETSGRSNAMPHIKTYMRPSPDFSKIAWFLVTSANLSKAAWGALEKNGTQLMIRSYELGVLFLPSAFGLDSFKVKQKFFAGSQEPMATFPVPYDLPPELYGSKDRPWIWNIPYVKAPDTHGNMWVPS
Summary of the method: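 Recombinant E. coli-expressed Tdp1 (1 nM final) was preincubated with compounds 15 min at room temperature, then reacted 5 min with 15 nM 5'-biotin/3'-phosphotyrosine-FITC DNA substrate; cleavage read as loss of AlphaScreen signal (10 ug/ml beads, 10 min).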

[3] = qHTS Assay for Inhibitors of Fructose-1,6-bisphosphate Aldolase from Giardia Lamblia: Mammalian cellular toxicity (AID 2786); conditions: mammalian cell viability counter-screen; series mostly up to 57.5 µM;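 note: compound exposure lasted 48 h before reading; nearly all actives have a fitted effect of over 60% in size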
Summary of the method: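 Chinese hamster ovary cells (250/well, DMEM with 10% FBS and penicillin/streptomycin) were exposed to compounds for 48 h at 37 °C, 5% CO2. Viability was taken as cellular ATP content, read with ATPlite reagent after 20 min.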

[4] = target: Fructose-bisphosphate aldolase (Giardia intestinalis (strain ATCC 50803 / WB clone C6)) (UniProt A8B2U2); assay: qHTS Assay for Inhibitors of Fructose-1,6-bisphosphate Aldolase from Giardia Lamblia: Primary screen confirmation (AID 2787); conditions: purified Giardia aldolase enzyme activity; series mostly up to 57.5 µM;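 note: aldolase product measured through coupled diaphorase step turning resazurin into fluorescent resorufin; nearly all actives have a fitted effect of over 45% in size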
Chain of Fructose-bisphosphate aldolase (Giardia intestinalis (strain ATCC 50803 / WB clone C6)) (A8B2U2 whole entry, looked up): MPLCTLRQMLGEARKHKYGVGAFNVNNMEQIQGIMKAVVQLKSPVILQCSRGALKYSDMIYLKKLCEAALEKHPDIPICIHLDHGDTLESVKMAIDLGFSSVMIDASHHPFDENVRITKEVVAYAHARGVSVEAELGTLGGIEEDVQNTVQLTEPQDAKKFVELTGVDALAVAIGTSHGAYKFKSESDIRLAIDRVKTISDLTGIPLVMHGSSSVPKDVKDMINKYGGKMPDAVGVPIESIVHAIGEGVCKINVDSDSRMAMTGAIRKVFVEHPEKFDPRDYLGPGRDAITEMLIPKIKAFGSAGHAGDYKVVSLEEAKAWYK
Summary of the method: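 Confirmation of primary hits by qHTS up to 57.5 uM final compound. Enzyme at 40 nM with 30 uM ZnCl2, 10 min RT pre-incubation, then substrate/coupling/resorufin-forming detection mix for 20 min before fluorescence read at 525/598 nm.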

[5] = target: Fructose-bisphosphate aldolase A (Oryctolagus cuniculus) (UniProt P00883); assay: qHTS Assay for Inhibitors of Fructose-1,6-bisphosphate Aldolase from Giardia Lamblia: Rabbit FBPA Selectivity (AID 2794); conditions: Rabbit muscle FBPA enzyme inhibition, selectivity counter-screen; series mostly up to 57.5 µM; note: nearly all actives have a fitted effect of over 60% in size
Chain of Fructose-bisphosphate aldolase A (Oryctolagus cuniculus) (P00883 whole entry, looked up): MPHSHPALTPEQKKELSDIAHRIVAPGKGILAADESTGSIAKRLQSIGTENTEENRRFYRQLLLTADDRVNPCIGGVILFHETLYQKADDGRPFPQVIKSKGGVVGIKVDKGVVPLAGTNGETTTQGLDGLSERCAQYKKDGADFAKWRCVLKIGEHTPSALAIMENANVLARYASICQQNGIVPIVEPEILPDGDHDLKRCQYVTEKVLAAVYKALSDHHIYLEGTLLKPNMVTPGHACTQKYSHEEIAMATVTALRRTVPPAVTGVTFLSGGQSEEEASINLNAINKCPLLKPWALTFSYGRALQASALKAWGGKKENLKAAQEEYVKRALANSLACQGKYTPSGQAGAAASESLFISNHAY
Summary of the method: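 Each compound, dosed at up to 57.5 uM final, was first mixed with coupling enzyme reagent for 10 min. Aldolase substrate and the AmpLite Red coupling system then ran 20 min at RT before a single fluorescence read.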

[6] = qHTS Assay for Inhibitors of Fructose-1,6-bisphosphate Aldolase from Giardia Lamblia: Coupling assay counterscreen confirmation (AID 2795); conditions: GAPDH coupling enzyme counterscreen, biochemical; series mostly up to 57.5 µM; note: nearly all actives have a fitted effect of over 55% in size
Summary of the method: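 Fluorescence (excitation 525 nm, emission 598 nm) reports signal from the coupled glyceraldehyde-3-phosphate dehydrogenase system with an AmpLite Red detection kit. Compounds up to 57.5 uM final were incubated 10 min, then 20 min after substrate addition, both at room temperature.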

Measured: Potency

Cc1c(C(=O)O)c(O)cc2c1C(=O)c1c(O)c([C@H]3O[C@H](CO)[C@@H](O)[C@H](O)[C@H]3O)c(O)c(O)c1C2=O
not listed: [1] | [2] | [3] | [4] | [5] | [6]
inactive: all other assays above

C=CCn1c(=S)[nH]c2scc(-c3ccco3)c2c1=O
active: [1] 26.9 µM

Cc1cc(C)c2nc(-c3ccco3)cc(C(=O)O)c2c1
active: [2] 15.8 µM

Cc1nnc(SCC2=C(C(=O)O)N3C(=O)C(NC(=O)Cn4nc(C)c(Cl)c4C)C3SC2)s1 (centres undefined)
inactive: [3] | [4] | [5] | [6]
